The nature of experiment [1]: viability loss in pontine glioma line – cell-based, SU-DIPG-IV, MIPE4.0, CellTiter-Glo, qHTS, dose response (AID 1347063; cut-off not given, nearly all actives have AC50 up to about 30 µM;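 further: compound exposure lasted 48 hours before the viability readout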). Conditions: CellTiter-Glo ATP luminescence. In general terms: ATP-based viability assays read luminescence as a measure of living cells.
A short description of experiment [2]: viability loss in pontine glioma line – cell-based, SU-DIPG-XIII, MIPE5.0, CellTiter-Glo, qHTS, dose response (AID 1347064; cut-off not given, nearly all actives have AC50 up to about 23 µM;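 on AC50: cells exposed to compound for 48 hours before the viability read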). Conditions: CellTiter-Glo ATP luminescence.
A short description of experiment [3]: viability loss in pontine glioma line – cell-based, SU-DIPG-XXV, MIPE5.0, CellTiter-Glo, qHTS, dose response (AID 1347065; cut-off not given, nearly all actives have AC50 up to about 26 µM;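 further: cells exposed to compound for 48 hours before ATP readout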). Conditions: CellTiter-Glo ATP luminescence.
Experiment [4] can be described thus: JHH-DIPG-1 glioma cell viability, MIPE5.0 library, CellTiter-Glo luminescence, qHTS (AID 1347067; cut-off not given, nearly all actives have AC50 up to about 26 µM;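 further: cells exposed to compound for 48 hours before readout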). Conditions: JHH-DIPG-1 glioma viability, CellTiter-Glo ATP luminescence.
The nature of experiment [5]: growth inhibition of DIPG cells – cell-based, MIPE4.0 library, CellTiter-Glo luminescence, qHTS (AID 1347066; cut-off not given, nearly all actives have AC50 up to about 30 µM;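 further: cells exposed to compound for 48 hours before readout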). Conditions: SU-DIPG-VI viability, CellTiter-Glo ATP luminescence.
The target of experiment [6] is Mitogen-activated protein kinase 7 (Homo sapiens) (UniProt Q13164). In words: Gal4-ERK5 driven luciferase induction – cell-based, HTS, primary screen (AID 1508626;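 active means luciferase signal above three times the same-plate solvent-only control wells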;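 further: luciferase driven by Gal4-ERK5 fusion binding five Gal4 sites before minimal TATA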). Conditions: HeLa Gal4-ERK5 transactivation, 18 h, at 5 µM, stronger effect = higher value.
Experiment [7] can be described thus: blockers of polyQ-driven CASP3 activation – cell-based (AID 1583). Conditions: polyglutamine-induced caspase-3 activation, cell assay; stronger effect = higher value;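 tested at 10 µM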.
Experiment [8] in a line: growth inhibition, single agents and combos, LFS_MB_1R, cell-based, cisplatin or BGB combos, synergistic combos for chromothripsis tumors (AID 1671452).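 Further: cells exposed for 96 hours before readout.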 Conditions: LFS_MB_1R medulloblastoma cells, stronger effect = higher value.
Experiment [9] in a line: growth inhibition, single agents and combos, CRL2098, cell-based, BGB or cisplatin IC20 combos, synergistic combos for chromothripsis tumors (AID 1671454).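 Further: cells exposed for 96 h before readout; 0% = vehicle DMSO and 100% = killing by high DMSO.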 Conditions: CRL2098 osteosarcoma cells, drug combinations, stronger effect = higher value.
Experiment [10] in a line: growth inhibition, single agents and combos, HD-MB03, cell-based, BGB or cisplatin IC20 combos, synergistic combos for chromothripsis tumors (AID 1671455; in the data active means inhibition above about 83%;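 further: 0% = vehicle DMSO and 100% = high DMSO as cytotoxic control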). Conditions: HD-MB03 medulloblastoma cells, stronger effect = higher value.
The nature of experiment [11]: growth inhibition, single agents and combos, UWB1.289, cell-based, BGB or cisplatin combos, synergistic combos for chromothripsis tumors (AID 1671456).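 Further: cells exposed to compound for four days; 0% = vehicle DMSO and 100% = killing by high DMSO.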 Conditions: UWB1.289 ovarian carcinoma cells, stronger effect = higher value.
A short description of experiment [12]: growth inhibition, single agents and combos, LFS_MB_2R, cell-based, cisplatin combos, synergistic combos for chromothripsis tumors (AID 1671457).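 Further: cells exposed to compound for four days before readout.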 Conditions: LFS_MB_2R medulloblastoma cells, stronger effect = higher value.
Experiment [13] is described as follows: growth inhibition, MDA-MB-436, cell-based, BGB or cisplatin combos, synergistic combos for chromothripsis tumors (AID 1671458; call rule not given here;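 further: cells exposed for 96 hours; 0% = vehicle DMSO and 100% = killing by high DMSO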). Conditions: MDA-MB-436 breast carcinoma growth inhibition, drug combinations, stronger effect = higher value.
A short description of experiment [14]: UWB1.289_BRCA1 ovarian cancer growth, cell-based, BGB or cisplatin combinations (AID 1671459). Conditions: UWB1.289 BRCA1 ovarian carcinoma, drug combinations, stronger effect = higher value.
Experiment [15] can be described thus: drug combination toxicity in non-malignant astrocytes – cell-based, BGB or cisplatin IC20 combos, cytotoxicity control for chromothriptic childhood tumor combination screen (AID 1671460).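 Further: cells exposed to compounds for 96 hours before viability readout; 0% = vehicle and 100% = killing control.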 Conditions: Human astrocytes, viability inhibition, drug combinations, at 0.5 µM, stronger effect = higher value.
Experiment [16] in a line: BT084 cell growth, single and combined drugs, ICGC_MB145, cisplatin and BGB IC40 combos (AID 1671461).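 Further: cells exposed to drugs for 96 hours; 0% = vehicle DMSO and 100% = high DMSO full killing control.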 Conditions: BT084 medulloblastoma cells, drug combinations, stronger effect = higher value.
Experiment [17] is described as follows: RCMB18 cell growth, single agent and combined, cisplatin and BGB IC40 combos (AID 1671462).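 Further: cells exposed to compound for four days.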 Conditions: RCMB18 medulloblastoma cells, stronger effect = higher value.
Experiment [18] is described as follows: CRL1545 cell growth, single agent and combined, cisplatin and BGB IC20 combos (AID 1671464).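 Further: cells exposed to compound for 96 hours before readout; 0% = vehicle DMSO and 100% = high DMSO killing control.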 Conditions: CRL1545 osteosarcoma cells, stronger effect = higher value.
The nature of experiment [19]: liver-stage malaria parasite load reduction – cell-based, known kinase inhibitor set, luminescence, hepatoma host viability (AID 624392; call rule not given here;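 further: infected cells incubated roughly two days before readout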). Conditions: Plasmodium liver stage in hepatoma cells, luciferase luminescence, concentration not given here; liver cell % of control: measured here: host liver cell viability; parasite % of control: stronger effect = lower value.
The mark [20] stands for this setting: measured here: combination with BGB IC40, at 0.05 µM.
Setting [21] is: measured here: combination with cisplatin, at 0.5 µM.
Where [22] appears, read: measured here: combination with cisplatin, at 5 µM.
Setting [23] is: measured here: combination with BGB at IC20, at 0.5 µM.
Where [24] appears, read: measured here: combination with cisplatin at IC20, at 0.5 µM.
Where [25] appears, read: measured here: combo with BGB at IC20, at 0.5 µM.
[26] abbreviates: measured here: combo with cisplatin at IC20, at 0.5 µM.
Setting [27] is: measured here: inhibition with BGB combination, at 0.05 µM.
The mark [28] stands for this setting: measured here: inhibition with cisplatin combination, at 0.05 µM.
Where [29] appears, read: measured here: BGB combination, at 0.5 µM.
[30] abbreviates: measured here: BGB combination, at 5 µM.
Where [31] appears, read: measured here: cisplatin combination, at 0.5 µM.
Setting [32] is: measured here: cisplatin combination, at 5 µM.
Where [33] appears, read: BGB combination, concentration series, at 5 µM.
Where [34] appears, read: cisplatin combination, concentration series, at 5 µM.
The mark [35] stands for this setting: measured here: combo with BGB IC20.
Setting [36] is: measured here: combo with cisplatin IC20.
Where [37] appears, read: cisplatin combination, at 0.5 µM.
The mark [38] stands for this setting: measured here: BGB IC40 combination 0.05 uM, at 0.05 µM.
The mark [39] stands for this setting: measured here: BGB IC40 combination, at 0.05 µM.
The mark [40] stands for this setting: measured here: with BGB IC20 combination, at 0.5 µM.
The mark [41] stands for this setting: measured here: with cisplatin IC20 combination, at 0.5 µM.

By AC50 is commonly meant the midpoint of the concentration-response curve, whichever way the signal moves. What is called inhibition is the change of the read-out against control, counted positive when it falls.

Several values for one entry are separate records, joined by “and”; a condition that tells them apart may be missing. Equal entries are not always repeated. Results filed as inconclusive are left out. Activity calls are given as the source filed them. Unless noted, no stated cut-off is given here; in the data, active means inhibition above about 80%; inactive means the rest.

Mitogen-activated protein kinase 7 (Homo sapiens), sequence (Q13164 whole entry, looked up, the tested form may be a part): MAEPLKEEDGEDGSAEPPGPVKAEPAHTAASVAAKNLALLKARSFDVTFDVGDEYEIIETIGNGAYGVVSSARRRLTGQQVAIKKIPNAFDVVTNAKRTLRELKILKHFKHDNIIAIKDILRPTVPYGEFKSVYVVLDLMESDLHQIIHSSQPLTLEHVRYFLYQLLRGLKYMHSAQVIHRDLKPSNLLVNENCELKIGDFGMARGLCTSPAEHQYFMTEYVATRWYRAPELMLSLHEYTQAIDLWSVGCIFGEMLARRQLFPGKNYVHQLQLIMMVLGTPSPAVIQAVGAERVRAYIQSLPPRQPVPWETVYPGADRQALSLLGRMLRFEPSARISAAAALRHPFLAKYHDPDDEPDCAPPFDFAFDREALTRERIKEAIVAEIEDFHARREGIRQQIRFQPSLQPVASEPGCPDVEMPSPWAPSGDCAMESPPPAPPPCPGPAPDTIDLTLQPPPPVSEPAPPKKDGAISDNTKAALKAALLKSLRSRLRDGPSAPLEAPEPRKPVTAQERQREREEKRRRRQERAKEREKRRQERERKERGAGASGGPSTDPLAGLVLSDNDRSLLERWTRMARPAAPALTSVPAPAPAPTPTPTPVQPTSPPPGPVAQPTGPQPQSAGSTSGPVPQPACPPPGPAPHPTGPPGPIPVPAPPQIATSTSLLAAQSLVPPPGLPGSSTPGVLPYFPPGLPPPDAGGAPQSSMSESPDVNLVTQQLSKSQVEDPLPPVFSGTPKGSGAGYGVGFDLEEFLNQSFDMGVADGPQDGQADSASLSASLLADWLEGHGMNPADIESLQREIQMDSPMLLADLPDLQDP

With `C[C@H](NC(=O)c1sccc1OCc1ccc(Cl)cc1)c1ccccc1`, the concentration at half-maximal activity (AC50) is 18.7 µM (active) in experiment [1], 11.8 µM (active) in experiment [2], 16.6 µM (active) in [3] and 18.6 µM (active) in [4].

For the compound `O=C(/C=C/c1c(C(=O)O)[nH]c2cc(Cl)cc(Cl)c12)Nc1ccccc1`, the result in experiment [1] and in experiment [5] was inactive.

Take `CC(C)(C)/[N+]([O-])=C/c1ccc(S(=O)(=O)O)cc1S(=O)(=O)O`: the call in [1] and in [5] was inactive.

Turning to `C[C@H](NC(=O)Cc1cc(F)cc(F)c1)C(=O)N[C@H](C(=O)OC(C)(C)C)c1ccccc1`, the compound was classed as inactive in experiment [2] and in experiment [4].

For the compound `O=C(O)Cc1cccc(OCCCN(Cc2cccc(C(F)(F)F)c2Cl)CC(c2ccccc2)c2ccccc2)c1`, the AC50 in experiment [1] and in experiment [3] was 20.9 µM (active) in each case.

In the case of `CCSC(=N)N`, the luciferase signal in experiment [6] is 16 AU (inactive).

Consider `N.N.O=C(O)C1(C(=O)O)CCC1.[Pt]`, for which the inhibition is -4.65% in experiment [7]; -35.7% (inactive) and -31.6% (inactive) in experiment [8] (at 0.5 µM); -53% and -34.9% in [8] (setting [20]); -6.08% and -36.3% in [8] (setting [21]); -14.9% and -37.2% in experiment [8] (setting [22]); -63.4% (inactive) and -87.5% (inactive) in experiment [9] (at 0.5 µM). Also, the inhibition in experiment [9] (setting [23]) is -18.4% and -56.5%; in experiment [9] (setting [24]) it was -78.6% and -134%; in experiment [10] (at 0.5 µM), -1.12% (inactive) and -17.2% (inactive); in [10] (setting [25]), 0.288% and -20.6%; in experiment [10] (setting [26]), 4.09% and -19.6%; in experiment [11] (at 0.5 µM) it was -2.74% (inactive) and -5.32% (inactive). For the same compound, the inhibition in experiment [11] (setting [27]) is 42.2% and -5.66%; in experiment [11] (setting [28]), -17.5% and -30.7%; in [12] (at 0.5 µM), -25.7% (inactive) and -8.57% (inactive); in experiment [12] (setting [21]), -29.8% and -25.9%; in experiment [12] (setting [22]), -19% and -16.7%; in [13] (at 0.5 µM), -21.7% (inactive) and -6.11% (inactive). Also, the inhibition in experiment [13] (setting [29]) is -33.8% and -15%; in experiment [13] (setting [30]), 3.84% and 2.53%; in experiment [13] (setting [31]) it was -26.3% and -12.4%; in experiment [13] (setting [32]), 14% and 17.8%; in experiment [14] (setting [33]) it was 2.03% and 5.93%; in [14] (at 0.5 µM) it was -15.7% (inactive) and -7.62% (inactive). In addition, the inhibition is 29.9% and 24.6% in experiment [14] (setting [34]); -6.9% (inactive) and 14.2% (inactive) in [15]; -5.7% and 11.6% in experiment [15] (setting [35]); -6.14% and 19.2% in experiment [15] (setting [36]); -21% (inactive) and -15.1% (inactive) in [16] (at 0.5 µM); -2.17% and -35.9% in experiment [16] (setting [37]). Further, the inhibition in [16] (cisplatin combination, at 5 µM) was -41.8% and -20.7%; in experiment [16] (setting [38]), -10.5% and -37.9%; in experiment [16] (single agent, at 5 µM), -52.9% and -21.2%; in experiment [17] (at 0.5 µM) it was -27.3% (inactive) and -19.1% (inactive); in experiment [17] (cisplatin combo, at 5 µM), -0.537% and -4.06%; in [17] (setting [39]), -23.2% and -16.9%. In addition, the inhibition in experiment [17] (setting [21]) was -19.3% and -17.8%; in [17] (single agent, at 5 µM), -46.1% and -19.1%; in experiment [18] (at 0.5 µM), -31.3% (inactive) and -52.7% (inactive); in experiment [18] (setting [40]) it was -4.25% and -43.2%; in experiment [18] (setting [41]), -44.9% and -60%; in [18] (single agent, at 0.05 µM), -23.7% and -50.6%. Besides, the inhibition in [18] (single agent, at 5 µM) was 3.56% and 6.67%.

Regarding `Cn1cc(C2=C(c3ccc(Cl)cc3Cl)C(=O)NC2=O)c2ccccc21`, in [19], the liver cell % of control is 105% and 92.9% and 90.2%; the parasite % of control was 19.2% (inactive) and 24.2% (inactive) and 47.4% (inactive).

In the case of `Oc1cc2c(cc1O)C(c1ccccc1)CNCC2` (stereo unspecified), the luciferase signal in experiment [6] is 44 AU (inactive).

With `O=C(Nc1ccncc1)c1cc([N+](=O)[O-])ccc1Cl`, the inhibition in [8] (at 0.5 µM) was -23.9% (inactive); in experiment [8] (setting [20]), -37.5%; in experiment [8] (setting [21]), -9.6%; in [8] (setting [22]), 54.5%; in [9] (at 0.5 µM), -65.5% (inactive); in [9] (setting [23]), -72.7%. Besides, the inhibition in [9] (setting [24]) was -82.6%; in experiment [10] (at 0.5 µM), -11.5% (inactive); in [10] (setting [25]) it was -10.4%; in [10] (setting [26]) it was -13.5%; in experiment [11] (at 0.5 µM), -6.23% (inactive); in [11] (setting [27]), -27.4%. For the same compound, the inhibition in experiment [11] (setting [28]) was -17%; in [12] (at 0.5 µM), -23.4% (inactive); in [12] (setting [21]), -14.6%; in experiment [12] (setting [22]) it was -37.5%; in [13] (at 0.5 µM) it was -25.3% (inactive); in [13] (setting [29]), -15.4%. The inhibition was -30% in experiment [13] (setting [30]); -47.1% in experiment [13] (setting [31]); -23.8% in [13] (setting [32]); -19.1% in experiment [14] (setting [33]); -17.7% (inactive) in experiment [14] (at 0.5 µM); -9.35% in experiment [14] (setting [34]). Besides, the inhibition was -9.91% (inactive) in experiment [15]; 0.843% in experiment [15] (setting [35]); -18.4% in experiment [15] (setting [36]); -26.5% (inactive) in [16] (at 0.5 µM); -23.3% in [16] (setting [37]); -134% in experiment [16] (cisplatin combination, at 5 µM). The inhibition in [16] (setting [38]) is -33.5%; in experiment [16] (single agent, at 5 µM), 23.7%; in experiment [17] (at 0.5 µM), -25.9% (inactive); in experiment [17] (cisplatin combo, at 5 µM), 23.7%; in [17] (setting [39]) it was -24.6%; in [17] (setting [21]) it was -52.5%. The inhibition in experiment [17] (single agent, at 5 µM) was -3.16%; in experiment [18] (at 0.5 µM), 6.35% (inactive); in [18] (setting [40]) it was -12.9%; in experiment [18] (setting [41]) it was 14.6%; in [18] (single agent, at 0.05 µM) it was -34.7%; in [18] (single agent, at 5 µM), -4.08%.

These data come from PubChem BioAssay.
